Assay results from PubChem BioAssay AID463173 (ICCB-Longwood Screening Facility, Harvard Medical School, 2010).
In all, about 52,000 compounds went through this assay and about 4,300 (8.3%) were called active. The entries come from a sample that favours actives as a whole. Unmarked numbers belong to inactive results. Cut-off read from the data, not from the text of the source: active = survival mostly below about 52% (no sharp cut-off); inactive = mostly above about 56%.

What follows are compounds tested on DeltatarO mutant (assay: growth inhibition of S. aureus wild type versus tarO mutant, primary screen, teichoic acid synthesis inhibitors, RN4220, OD600 (AID 463173)). Conditions: OD600, 18 h, stronger effect = lower value, screened at 18.75 µg/mL (by protocol).

Compound	survival
Cc1oc2c(cc(NS(=O)(=O)c3ccc(C(C)C)cc3)c3ccccc32)c1C(=O)O	42% (active)
CCn1cc(C(=O)NC(C)c2ccccc2)c(=O)c2cc(S(=O)(=O)N3CCc4ccccc4C3)ccc21 (stereo not given)	80%
CCOC(=O)c1cc(NC(=O)c2ccc(Cl)cc2)c(=O)n2c1oc1ccccc12	34% (active)
COC(=O)c1ccc(Oc2nc3c(c(=O)n(C)c(=O)n3C)n2Cc2ccc(Cl)c(Cl)c2)cc1	167%
Cc1cccc(NC(=O)CS(=O)(=O)c2nc(-c3ccccc3)cn2-c2cccc(Cl)c2)c1C	63%
COc1ccc(CCCc2nnc(SCC(=O)Nc3cc(F)ccc3C)o2)cc1	64%
COc1ccc(OC)c(NS(=O)(=O)c2ccc(-c3cc(C)no3)s2)c1	88%
Cn1nc(-c2ccc(N3CCCCC3)c(NC(=O)c3ccc(Cl)cc3)c2)c2ccccc2c1=O	66%
COc1cc(OC)c(NC(=O)C(C)n2nc(-c3ccc(C)cc3)c3c(c2=O)CCCC3)cc1Cl (stereo not given)	39% (active)
COc1ccc(-n2c(-c3cccc(F)c3)nc3c(cnn3-c3ccc(C)cc3)c2=O)cc1	96%
Cc1cccc(-c2nc3nc(C)cc(NCc4ccccc4Cl)n3n2)c1	74%
Cc1onc(-c2ccccc2Cl)c1C(=O)Oc1ccccc1F	76%
O=C(COc1ccccc1)Nc1nnc(S(=O)(=O)Nc2ccccc2)s1	79%
Cc1nc(N2CCOCC2)c2c(C(=O)NCCc3ccccc3)c(C)oc2n1	0% (active)
CCOc1ccc(CCNC(=O)NCc2noc3ccc(C)cc23)cc1	74%
Cc1ccc(-c2cnc(NCc3c(F)cccc3Cl)n2C)cc1	-4% (active)
Cc1ccc(-c2nc3cc(NC(=O)c4cc5ccccc5o4)ccc3o2)cc1	72%
COc1ccc(-c2cc(C(F)(F)F)n3nc(C(=O)Nc4cc(Cl)cc(Cl)c4)cc3n2)cc1	86%
Cc1ccc(Cl)cc1NC(=O)c1ccc(NC(=O)N2CCSc3ncccc32)cc1	79%
Cc1cc(C)cc(NC(=O)CSc2cc(C)[nH]c(=O)n2)c1	90%
CCN1CCN(C(c2ccccc2Cl)c2sc3nc(-c4ccco4)nn3c2O)CC1 (stereo not given)	92%
CCc1ccc(NC(=O)c2ccc(F)c(S(=O)(=O)N(C)C3CCCCC3)c2)cc1	84%
NCC1Cc2ccccc2O1 (stereo not given)	103%
Cc1ccccc1OCC(=O)Nc1ccc2nc(SCc3ccccc3)sc2c1	88%
COc1ccccc1-c1nn(CCC(=O)Nc2cccc(C(C)=O)c2)c2nc(C)cc(C)c12	69%
